Screening data from PubChem.
TGFb inhibitor: inhibitors of TGF-b signaling | HepG2 CAGA-GFP TGF-b/SMAD3 reporter, GFP fluorescence, 18 h; TGF-beta stimulated, 500 pg/mL final | Potency, µM (highest dose often 46.1 µM), for the others: top-dose activity, negative = inhibition, most hits filed as inhibitors | hit rate 1.2% among 410,000; note: % is set by controls: 0 for no effect and ±100 for the full control effect; nearly all actives have a fitted effect of over 65% in size
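HEPG2 CAGA-GFP, 1000 cells/well; 2 h settle, 37 C; cpd via pin tool; TGF-b 500 pg/mL final; 18 h, 37 C; GFP imaging ex488/em500-530; %Activity normalised to -TGF-b and +DMSO controls; CRC fit, curve class.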
HepG2 viability: kills HepG2 cells in TGF-b inhibitor counter-screen. AID 588856. Potency, µM (titrated, usually from 46.1 µM), inactives show at the top dose activity change, negative = cytotoxicity, most hits filed as cytotoxic. hit rate 0.76% among 410,000. HepG2 CAGA-GFP viability, ATP luminescence, 18 h
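HepG2 CAGA-GFP cells (1000/well, DMEM with 1% FBS) received compound, then TGF-beta at 500 pg/mL final, and were incubated 18 hours at 37 degrees C. Viability was read by CellTiter-Glo luminescence. Media-only wells were set as complete cell-killing and DMSO as no toxicity.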
ATXN2 expr inh: inhibitors of ATXN2 expression; HEK-293 ATXN2-luciferase reporter, luminescence, 24 h; Potency, µM (highest dose often 57 µM), without a hit: at the top dose activity change, negative = inhibition, usual class: inhibitors; AID 1745845; hit rate 0.72% among 360,000; note: % is set by controls: 0 for no effect and ±100 for the full control effect; nearly all actives have a fitted effect of over 55% in size
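qHTS (up to 57 uM final) was run with 24 h compound exposure of reporter cells at 37 °C. Each well was multiplexed: SteadyGlo luminescence measured ATXN2-luciferase expression after a fluorogenic Gly-Phe-AFC viability readout (25 uM final).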
HT1080 IDH1KD tx: HT-1080 IDH1 knockdown cell toxicity (counter line); HT-1080 IDH1 knockdown viability, ATP luminescence, 48 h; Potency, µM (series often up to 46.1 µM), for inactives: at the top dose activity, negative = toxicity, most hits filed as cytotoxic; hit rate 2% among 360,000;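 note: 0% = DMSO wells and -100% = cell-free medium wells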
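Using the IDH1-knockdown HT-1080 line run in the same batch and compound series as the NT line, viability after 48 h at 37 °C was determined by CellTiter-Glo luminescence and expressed as % activity.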
HT1080-NT tox: kills 2HG-producing HT-1080-NT fibrosarcoma cells; hit rate 1.6% among 360,000; HT-1080-NT fibrosarcoma viability, CellTiter-Glo ATP luminescence, 48 h; Potency, µM (titrated, usually from 46.1 µM), without a hit: at the top dose activity, negative = less viability, hits mostly cytotoxic; AID 686970;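 note: NT is the 2HG producing partner of a matched IDH1 knockdown line; 0% = DMSO-treated cells and -100% = media-only wells without cells; nearly all actives have a fitted effect of over 55% in size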
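Read-out is CellTiter-Glo luminescence after 10 minutes at room temperature, following 48 hours' compound treatment of HT-1080-NT cells (750 cells/well, RPMI, 5% FBS, 37 degrees C).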
ATXN viability: viability counter-screen for ATXN expression inhibitors; S2 cells (HEK-293 line with an ATXN2-luciferase reporter) viability, CellTiter-Fluor protease fluorescence, 24 h; Potency, µM (series often up to 56.7 µM), usual class: cytotoxic; hit rate 0.49% among 400,000; AID 651635; note: nearly all actives have a fitted effect of over 40% in size
The depositor's hits bear a star; [ ] = dose if it differs, or a comment. Compounds with a hit are over-represented: about 3.8% of the library has one in this group of screens. Calls come from the whole dose curve; as a rule, active = well fitted curve in the direction sought with a large enough effect; inconclusive = small, poorly fitted or top-dose-only effect, or another doubt; inactive = no such curve, though single readings can be large; an effect the other way counts as inactive or inconclusive. Potency is the fitted concentration of half-maximal effect.

C[C@@H]1CN([C@H](C)CO)C(=O)c2cc(NC(=O)Nc3ccc(C(F)(F)F)cc3)ccc2O[C@H]1CN(C)Cc1ccc(Cl)c(Cl)c1 was read as TGFb inhibitor 11µM*, HepG2 viability -111%, ATXN2 expr inh inconclusive, HT1080 IDH1KD tx inconclusive, HT1080-NT tox inconclusive and ATXN viability 13µM*.
`Cc1ccc(C(=O)C[n+]2cc(-c3ccc(C)cc3)n3c2CCCCC3)cc1` gave TGFb inhibitor inconclusive, HepG2 viability -11%, ATXN2 expr inh inconclusive, HT1080 IDH1KD tx 18µM*, HT1080-NT tox 13µM* and ATXN viability inconclusive.
`COc1cccc(CNc2nc(NCC3CC3)nc3ccsc23)c1OC` gave TGFb inhibitor inconclusive, HepG2 viability -47%, ATXN2 expr inh 0%, HT1080 IDH1KD tx 12µM*, HT1080-NT tox 23µM* and ATXN viability 16µM*.
`COc1cccc(-c2ccnc(-n3ncc(C(=O)N(C)CCc4ccccn4)c3C)n2)c1` gave ATXN viability inactive.
For COc1ccc(NC2=C(c3ccccc3)C(=O)c3ccccc32)cc1Cl the results were TGFb inhibitor -9%, HepG2 viability -38%, ATXN2 expr inh -8% and ATXN viability inactive.
Cc1cccc(-n2ccnc2SCC(=O)Nc2cccc3ccccc23)c1 was read as TGFb inhibitor 3%, HepG2 viability -22%, ATXN2 expr inh inconclusive and ATXN viability inactive.
`Cc1ccc(C(=O)c2cc([N+](=O)[O-])ccc2N2CCOCC2)cc1` gave TGFb inhibitor -2%, HepG2 viability 0%, ATXN2 expr inh -15%, HT1080 IDH1KD tx 7.3µM*, HT1080-NT tox 5.2µM* and ATXN viability inconclusive.
Screening CC1(C)CC(=O)C2=C(C1)c1c(ccc3ccccc13)NC2c1ccc(Br)o1 (configuration not stated) returned TGFb inhibitor -20%, HepG2 viability 20µM*, ATXN2 expr inh -24%, HT1080 IDH1KD tx inconclusive, HT1080-NT tox inconclusive and ATXN viability inconclusive.
O=C(NCCCc1nc2ccccc2n1Cc1cccc(Cl)c1)c1ccco1 was read as TGFb inhibitor -46% and HepG2 viability -25%.
For Clc1cccc2c1Sc1ccccc1CC2N1CCNCC1 (configuration not stated) the results were TGFb inhibitor inconclusive, HepG2 viability -110%, ATXN2 expr inh inconclusive, HT1080 IDH1KD tx 18µM*, HT1080-NT tox 23µM* and ATXN viability inconclusive.
Screening COc1cc(N2CCC(N3CCN(C)CC3)CC2)ccc1Nc1ncc(Cl)c(Nc2ccccc2S(=O)(=O)C(C)C)n1 returned ATXN2 expr inh 19µM*.
COc1ccccc1/C=C/C(=O)/C=C/c1ccccc1O was read as TGFb inhibitor inconclusive, HepG2 viability -21%, ATXN2 expr inh inconclusive, HT1080 IDH1KD tx 5.8µM*, HT1080-NT tox 6.5µM* and ATXN viability inconclusive.
`c1ccc(-c2cc3c(N4CCCC4)ncnc3s2)cc1` gave TGFb inhibitor -16%, HepG2 viability -15%, ATXN2 expr inh 29%, HT1080 IDH1KD tx 9%, HT1080-NT tox 23% and ATXN viability inactive.
Screening Cc1cc(NC(=O)CSc2nc3c(sc4ccccc43)c(=O)n2CCCN2CCOCC2)n[nH]1 returned TGFb inhibitor -16%, HepG2 viability -51%, ATXN2 expr inh 1.4µM*, HT1080 IDH1KD tx -29%, HT1080-NT tox -12% and ATXN viability inconclusive.
For CC1(C)N=C(N)N=C(N)N1c1ccc(Cl)cc1 the results were ATXN viability inactive.
